Assay results reported in PubChem BioAssay (Tox21).
Inconclusive results are not listed. Active and inactive are the calls of the source. Unless noted, the call rests on the fitted dose curve.

Experiments:
[1] = qHTS assay to identify small molecule agonists of the sonic hedgehog signaling (Shh) pathway (AID 1259368);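 further: NIH/3T3-derived 3T3Gli1-Luc cells carrying a stable Gli1-driven firefly luciferase reporter; series mostly up to about 92 µM; nearly all actives have a fitted effect of over 15% in size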
Summary of the method: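 3T3Gli1-Luc (NIH/3T3 clone, stable Gli1-Luc); 4 hr pre-incubation, then cpd in DMSO 24 hr, 37 C/5% CO2; luciferase reagent 30 min RT; luminescence.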

[2] = qHTS assay to identify small molecule antagonists of the sonic hedgehog signaling (Shh) pathway (AID 1259369); further: nearly all actives have a fitted effect of over 45% in size; further: potency means the concentration at half of the fitted maximal effect
Summary of the method: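 3T3Gli1-Luc, conditioned-medium-stimulated, 24hr cpd, 37C/5% CO2; Gli1-driven firefly Luc luminescence after 30min RT with luciferase reagent. Cells plated 4hr before cpd.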

[3] = target: Estrogen receptor beta (Homo sapiens) (UniProt Q92731); test: qHTS assay to identify small molecule agonists of the estrogen receptor beta (ER-beta) signaling pathway (AID 1259377; active means well fitted activation curve with a large enough effect in the signal ratio in the repeat runs, not every such curve was filed as active; the % refers to the signal ratio)
Summary of the method: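 A UAS-controlled beta-lactamase reporter in ER-beta-UAS-bla HEK293T cells reports receptor activation. Compounds act for 16 hr at 37C in 2% charcoal-stripped serum, and a FRET substrate is read by fluorescence after 2 hours.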

[4] = target: Estrogen receptor beta (Homo sapiens) (UniProt Q92731); test: qHTS assay to identify small molecule antagonists of the estrogen receptor beta (ER-beta) signaling pathway (AID 1259378; active means well fitted inhibition curve with a large enough effect in the signal ratio in the repeat runs, not every such curve was filed as active; the % refers to the signal ratio; further: potency means the concentration at half of the fitted maximal effect)
Summary of the method: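 ER-beta-UAS-bla HEK293T cells in 2% charcoal-stripped FBS medium treated with compound plus 1nM final 17-beta-estradiol for 16 hr at 37C. Beta-lactamase reporter read by FRET substrate fluorescence after 2 hours at room temperature.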

[5] = qHTS assay to identify small molecule agonists of the androgen receptor (AR) signaling pathway in the presence of an antagonist - cell viability counter screen (AID 1259379; active means well fitted curve in the direction sought with a large enough effect in the repeat runs; an effect the other way counts as inactive or inconclusive;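 further: MDA-kb2 human breast cancer cells carrying an MMTV luciferase reporter; series mostly up to about 92 µM; nearly all actives have a fitted effect of over 25% in size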)
Summary of the method: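 Cells: MDA-kb2 (MMTV-luc, AR and GR elements), 3,000/well, 5 hr settle. Added: nilutamide 3.0uM final, then compounds (15 conc.). Incubation: 16 hr, 37C, no CO2. Read-out: CellTiter-Fluor, 1 hr, fluorescence.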

[6] = qHTS assay to identify small molecule agonists of the estrogen receptor beta (ER-beta) signaling pathway - cell viability counter screen (AID 1259380; active means well fitted curve in the direction sought with a large enough effect in the repeat runs; an effect the other way counts as inactive or inconclusive; further: nearly all actives have a fitted effect of over 30% in size; further: potency means the concentration at half of the fitted maximal effect)
Summary of the method: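 HEK293T ER-beta-UAS-bla; 2% CS-FBS; 6 hr pre-plate, 16 hr cpd at 37C/5% CO2; LiveBLAzer read first, then CellTiter-Glo 30 min RT, luminescence.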

[7] = qHTS assay to identify small molecule antagonists of the estrogen receptor beta (ER-beta) signaling pathway - cell viability counter screen (AID 1259382; active means well fitted curve in the direction sought with a large enough effect in the repeat runs; an effect the other way counts as inactive or inconclusive; further: nearly all actives have a fitted effect of over 55% in size; further: potency means the concentration at half of the fitted maximal effect)
Summary of the method: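 Cells: ER-beta-UAS-bla HEK293T, 2,000/well, 2% CS-FBS, 6 hr settle. Cpd + E2 (1nM final), 16 hr, 37C/5% CO2. Bla FRET substrate 2 hr RT, then CellTiter-Glo 30 min RT, luminescence.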

[8] = target: Estrogen receptor (Homo sapiens) (UniProt P03372); test: qHTS assay to identify small molecule agonists of the estrogen receptor alpha (ER-alpha) signaling pathway in the presence of an antagonist (AID 1259383); further: top concentration of the series differs between compounds; nearly all actives have a fitted effect of over 15% in size
Summary of the method: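 VM7Luc4E2, endog. ER-alpha + 4×ERE-luc; charcoal-stripped FBS, phenol red-free, 5 d; 24hr plating; +10.0nM ICI-182,780 (final); cpds 15 conc, 22hr, 37C/5% CO2; ONE-Glo luminescence.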

[9] = qHTS assay to identify small molecule agonists or antagonists of the thyroid stimulating hormone receptor (TSHR) signaling pathway - wild type cell line counter screen (AID 1259384)
Summary of the method: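 Wild-type Hek293 cells, 800/well, 18 h at 37C, then compound with Ro20-1724 for 30 min RT. cAMP by HTRF (cAMP-d2/anti-cAMP cryptate), 1 h RT, fluorescence read. 15 concentrations, triplicates.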

[10] = target: Thyrotropin receptor (Homo sapiens) (UniProt P16473); test: qHTS assay to identify small molecule antagonists of the thyroid stimulating hormone receptor (TSHR) signaling pathway (AID 1259385); further: nearly all actives have a fitted effect of over 20% in size; further: potency means the concentration at half of the fitted maximal effect
Summary of the method: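 TSHR-HEK293 cells (800/well) plated 18 h, then compounds with Ro20-1724 and TSH at 1.5 ng/mL final, 30 min at room temperature. cAMP quantified by HTRF (cAMP-d2/anti-cAMP-cryptate, 1 h); 15 concentrations in triplicate.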

[11] = qHTS assay to identify small molecule antagonists of the progesterone receptor (PR) signaling pathway - cell viability counter screen (AID 1346798; active means well fitted curve in the direction sought with a large enough effect in the repeat runs; an effect the other way counts as inactive or inconclusive; further: nearly all actives have a fitted effect of over 50% in size; further: potency means the concentration at half of the fitted maximal effect)
Summary of the method: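 Same-well multiplex: after 16 hr at 37C with compound and R5020 stimulation, HEK293T cells carrying a UAS-bla reporter received LiveBLAzer substrate (2 hr RT), then CellTiter-Glo (30 min RT) for luminescent viability.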

[12] = qHTS assay to identify small molecule agonists of the progesterone receptor (PR) signaling pathway - cell viability counter screen (AID 1346799); further: nearly all actives have a fitted effect of over 45% in size
Summary of the method: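 Counter screen for cytotoxicity: compound-treated PR-UAS-bla HEK293T cells (16 hr, 37C, 5% CO2) were assayed with CellTiter-Glo, luminescence measured after 30 min at room temperature.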

[13] = qHTS assay to identify small molecule antagonists of the TGF-beta/Smad signaling pathway - cell viability counter screen (AID 1346824; active means well fitted curve in the direction sought with a large enough effect in the repeat runs; an effect the other way counts as inactive or inconclusive; further: nearly all actives have a fitted effect of over 50% in size)
Summary of the method: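 SBE-bla HEK 293T cells, incubated overnight, then compound plus 0.25 ng/mL TGF-beta1 (stock added) for 5 hr at 37 C. Viability was read in the same wells by CellTiter-Glo luminescence after 30 min at room temperature.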

[14] = qHTS assay to identify small molecule agonists of the TGF-beta/Smad signaling pathway - cell viability counter screen (AID 1346829; active means well fitted curve in the direction sought with a large enough effect in the repeat runs; an effect the other way counts as inactive or inconclusive; further: top concentration of the series differs between compounds; nearly all actives have a fitted effect of over 45% in size)
Summary of the method: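 Tox21 qHTS format: SBE-bla HEK 293T cells treated with DMSO-dissolved compounds for 5 hr; CellTiter-Glo luminescence after 30 min at room temperature.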

[15] = qHTS assay to identify small molecule agonists of the TGF-beta/Smad signaling pathway (AID 1346859; active means well fitted activation curve with a large enough effect in the signal ratio in the repeat runs, not every such curve was filed as active; the % refers to the signal ratio; further: series mostly up to about 77 µM)
Summary of the method: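 Smad-responsive beta-lactamase reporter cells (HEK 293T) received compounds from DMSO stocks after overnight attachment, were incubated 5 hr, then treated 2 hr with FRET substrate before dual-emission fluorescence measurement (405 nm excitation).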

[16] = target: Thyrotropin-releasing hormone receptor (Homo sapiens) (UniProt P34981); test: qHTS assay to identify small molecule antagonists of the thyrotropin-releasing hormone receptor (TRHR) signaling pathway (AID 1346877; active means well fitted inhibition curve with a large enough effect in the repeat runs, not every such curve was filed as active; further: series mostly up to about 51 µM)
Summary of the method: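 Intracellular calcium fluorescence, read kinetically every second over 3 min, reports TRH-evoked signalling in HEK293 cells carrying TRHR. Test compounds were added 5 min ahead of a 1 nM TRH challenge.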

[17] = qHTS assay to identify small molecule agonists of the estrogen receptor alpha (ER-alpha) signaling pathway in the presence of an antagonist - cell viability counter screen (AID 1259386; active means well fitted curve in the direction sought with a large enough effect in the repeat runs; an effect the other way counts as inactive or inconclusive;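 further: cells exposed to compounds for 22 h at 37 °C before the viability read; nearly all actives have a fitted effect of over 30% in size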; further: potency means the concentration at half of the fitted maximal effect)
Summary of the method: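 VM7Luc4E2, stripped-serum pre-culture 5 d; 24hr plating; +ICI-182,780 10.0nM final; cpds 15 conc, 22hr, 37C/5% CO2; CellTiter-Fluor added at 21hr, fluorescence 1hr later.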

[18] = target: Progesterone receptor (Homo sapiens) (UniProt P06401); test: qHTS assay to identify small molecule agonists of the progesterone receptor (PR) signaling pathway (AID 1346784); further: nearly all actives have a fitted effect of over 30% in size; further: potency means the concentration at half of the fitted maximal effect
Summary of the method: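 Agonist mode, quantitative HTS format in a HEK 293T line expressing a UAS-controlled beta-lactamase reporter; 16 hr compound exposure at 37C in 2% charcoal-stripped FBS, then LiveBLAzer B/G FRET fluorescence.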

[19] = target: Progesterone receptor (Homo sapiens) (UniProt P06401); test: qHTS assay to identify small molecule antagonists of the progesterone receptor (PR) signaling pathway (AID 1346795; active means well fitted inhibition curve with a large enough effect in the signal ratio in the repeat runs, not every such curve was filed as active; the % refers to the signal ratio; further: potency means the concentration at half of the fitted maximal effect)
Summary of the method: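 HEK293T PR-UAS-bla reporter cells in charcoal-stripped serum (2%) received compound after a 6 hr settling period, followed by R5020 agonist at 1 nM final; 16 hr incubation preceded the FRET substrate step and fluorescence measurement.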

[20] = target: Androgen receptor (Homo sapiens) (UniProt P10275); test: qHTS assay to identify small molecule agonists of the androgen receptor (AR) signaling pathway in the presence of an antagonist (AID 1259381); further: nearly all actives have a fitted effect of over 15% in size
Summary of the method: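 MDA-kb2 cells, 3,000/well, rested 5hr at 37C/0% CO2 → nilutamide 3.0uM final or buffer → compounds, 15 conc. → 16hr at 37C → ONE-Glo, 30min RT → luminescence.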

Measured: Potency

Chain of Progesterone receptor (Homo sapiens) (P06401 whole entry, looked up): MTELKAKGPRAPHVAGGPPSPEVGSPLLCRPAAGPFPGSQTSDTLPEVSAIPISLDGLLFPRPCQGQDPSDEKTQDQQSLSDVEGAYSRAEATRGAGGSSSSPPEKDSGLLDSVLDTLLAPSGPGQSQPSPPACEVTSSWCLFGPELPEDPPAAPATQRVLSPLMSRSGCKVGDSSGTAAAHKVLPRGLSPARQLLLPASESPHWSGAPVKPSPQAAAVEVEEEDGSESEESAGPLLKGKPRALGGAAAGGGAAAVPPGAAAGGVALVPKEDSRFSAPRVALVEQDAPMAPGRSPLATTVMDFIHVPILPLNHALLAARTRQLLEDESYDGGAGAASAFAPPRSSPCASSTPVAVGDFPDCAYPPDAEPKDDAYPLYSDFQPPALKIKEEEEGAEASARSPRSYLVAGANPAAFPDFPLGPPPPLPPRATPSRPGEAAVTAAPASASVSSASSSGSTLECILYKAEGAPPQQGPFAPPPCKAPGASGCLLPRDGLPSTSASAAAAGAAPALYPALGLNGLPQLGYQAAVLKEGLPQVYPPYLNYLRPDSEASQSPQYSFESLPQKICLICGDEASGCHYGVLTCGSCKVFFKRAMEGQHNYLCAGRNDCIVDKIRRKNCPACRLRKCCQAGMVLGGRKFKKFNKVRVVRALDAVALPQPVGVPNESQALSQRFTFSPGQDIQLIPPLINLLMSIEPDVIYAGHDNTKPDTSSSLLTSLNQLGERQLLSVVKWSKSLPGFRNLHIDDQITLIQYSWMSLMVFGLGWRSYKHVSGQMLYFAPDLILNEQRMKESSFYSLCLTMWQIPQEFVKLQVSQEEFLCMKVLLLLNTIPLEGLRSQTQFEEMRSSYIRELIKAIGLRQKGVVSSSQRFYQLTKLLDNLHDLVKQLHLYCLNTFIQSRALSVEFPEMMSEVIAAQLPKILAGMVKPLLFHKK
Chain of Estrogen receptor (Homo sapiens) (P03372 whole entry, looked up): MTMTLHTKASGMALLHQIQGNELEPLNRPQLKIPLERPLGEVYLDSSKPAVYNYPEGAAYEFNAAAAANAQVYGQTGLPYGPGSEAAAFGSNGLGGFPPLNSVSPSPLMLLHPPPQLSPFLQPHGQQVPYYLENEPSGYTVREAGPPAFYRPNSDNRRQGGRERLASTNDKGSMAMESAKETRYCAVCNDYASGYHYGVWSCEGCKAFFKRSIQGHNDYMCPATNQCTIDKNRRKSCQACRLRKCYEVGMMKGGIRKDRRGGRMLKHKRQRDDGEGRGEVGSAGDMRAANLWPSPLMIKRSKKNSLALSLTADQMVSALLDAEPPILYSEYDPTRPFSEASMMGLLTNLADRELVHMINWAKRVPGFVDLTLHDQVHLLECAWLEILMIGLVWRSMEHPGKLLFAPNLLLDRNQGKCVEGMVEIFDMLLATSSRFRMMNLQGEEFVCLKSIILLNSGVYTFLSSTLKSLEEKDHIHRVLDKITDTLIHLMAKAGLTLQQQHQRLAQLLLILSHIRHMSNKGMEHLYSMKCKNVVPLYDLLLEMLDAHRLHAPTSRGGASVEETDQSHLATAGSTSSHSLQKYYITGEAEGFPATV
Chain of Thyrotropin receptor (Homo sapiens) (P16473 whole entry, looked up): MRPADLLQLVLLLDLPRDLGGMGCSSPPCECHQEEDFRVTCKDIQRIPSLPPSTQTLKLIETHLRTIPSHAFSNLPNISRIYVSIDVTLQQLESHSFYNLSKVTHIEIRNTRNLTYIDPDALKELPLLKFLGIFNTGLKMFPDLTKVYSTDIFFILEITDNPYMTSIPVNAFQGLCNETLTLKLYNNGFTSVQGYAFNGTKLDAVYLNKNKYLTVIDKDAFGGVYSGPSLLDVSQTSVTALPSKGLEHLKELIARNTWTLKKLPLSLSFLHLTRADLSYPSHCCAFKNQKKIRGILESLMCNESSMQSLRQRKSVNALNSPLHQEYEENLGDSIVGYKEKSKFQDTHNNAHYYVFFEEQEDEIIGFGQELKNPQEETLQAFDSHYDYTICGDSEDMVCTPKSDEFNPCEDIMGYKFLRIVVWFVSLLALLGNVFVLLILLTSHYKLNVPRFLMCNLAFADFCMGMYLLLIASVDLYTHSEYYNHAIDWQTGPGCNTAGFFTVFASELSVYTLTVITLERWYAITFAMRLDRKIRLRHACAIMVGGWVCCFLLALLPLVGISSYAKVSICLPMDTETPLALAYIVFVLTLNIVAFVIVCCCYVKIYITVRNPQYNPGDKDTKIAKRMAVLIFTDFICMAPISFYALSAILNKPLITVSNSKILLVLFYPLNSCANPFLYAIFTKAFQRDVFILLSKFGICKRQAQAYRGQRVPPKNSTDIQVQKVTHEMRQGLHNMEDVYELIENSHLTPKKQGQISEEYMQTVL
Chain of Estrogen receptor beta (Homo sapiens) (Q92731 whole entry, looked up): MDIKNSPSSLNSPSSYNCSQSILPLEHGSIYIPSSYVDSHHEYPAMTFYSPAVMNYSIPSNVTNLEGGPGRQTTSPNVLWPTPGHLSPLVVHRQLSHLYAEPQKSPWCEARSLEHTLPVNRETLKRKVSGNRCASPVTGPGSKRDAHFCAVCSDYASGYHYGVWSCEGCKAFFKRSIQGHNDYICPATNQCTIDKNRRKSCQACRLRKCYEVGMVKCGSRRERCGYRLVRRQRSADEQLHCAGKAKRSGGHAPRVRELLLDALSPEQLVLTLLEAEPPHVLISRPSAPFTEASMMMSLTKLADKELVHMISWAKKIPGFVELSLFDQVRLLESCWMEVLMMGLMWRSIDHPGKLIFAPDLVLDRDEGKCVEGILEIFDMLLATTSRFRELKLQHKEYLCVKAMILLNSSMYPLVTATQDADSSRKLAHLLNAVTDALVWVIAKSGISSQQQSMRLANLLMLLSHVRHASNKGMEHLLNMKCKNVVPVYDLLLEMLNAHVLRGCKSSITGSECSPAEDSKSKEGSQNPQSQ
Chain of Thyrotropin-releasing hormone receptor (Homo sapiens) (P34981 whole entry, looked up): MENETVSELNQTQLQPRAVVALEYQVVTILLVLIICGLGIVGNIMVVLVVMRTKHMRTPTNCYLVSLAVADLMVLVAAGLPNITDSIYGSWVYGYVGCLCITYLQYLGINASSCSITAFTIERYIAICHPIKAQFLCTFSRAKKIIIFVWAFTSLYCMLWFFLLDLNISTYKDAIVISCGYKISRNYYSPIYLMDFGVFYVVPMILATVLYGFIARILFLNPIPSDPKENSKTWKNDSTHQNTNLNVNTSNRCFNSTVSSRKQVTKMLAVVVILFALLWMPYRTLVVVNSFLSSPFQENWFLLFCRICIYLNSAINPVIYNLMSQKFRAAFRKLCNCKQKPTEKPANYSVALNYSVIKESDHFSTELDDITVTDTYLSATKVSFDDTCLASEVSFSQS
Chain of Androgen receptor (Homo sapiens) (P10275 whole entry, looked up): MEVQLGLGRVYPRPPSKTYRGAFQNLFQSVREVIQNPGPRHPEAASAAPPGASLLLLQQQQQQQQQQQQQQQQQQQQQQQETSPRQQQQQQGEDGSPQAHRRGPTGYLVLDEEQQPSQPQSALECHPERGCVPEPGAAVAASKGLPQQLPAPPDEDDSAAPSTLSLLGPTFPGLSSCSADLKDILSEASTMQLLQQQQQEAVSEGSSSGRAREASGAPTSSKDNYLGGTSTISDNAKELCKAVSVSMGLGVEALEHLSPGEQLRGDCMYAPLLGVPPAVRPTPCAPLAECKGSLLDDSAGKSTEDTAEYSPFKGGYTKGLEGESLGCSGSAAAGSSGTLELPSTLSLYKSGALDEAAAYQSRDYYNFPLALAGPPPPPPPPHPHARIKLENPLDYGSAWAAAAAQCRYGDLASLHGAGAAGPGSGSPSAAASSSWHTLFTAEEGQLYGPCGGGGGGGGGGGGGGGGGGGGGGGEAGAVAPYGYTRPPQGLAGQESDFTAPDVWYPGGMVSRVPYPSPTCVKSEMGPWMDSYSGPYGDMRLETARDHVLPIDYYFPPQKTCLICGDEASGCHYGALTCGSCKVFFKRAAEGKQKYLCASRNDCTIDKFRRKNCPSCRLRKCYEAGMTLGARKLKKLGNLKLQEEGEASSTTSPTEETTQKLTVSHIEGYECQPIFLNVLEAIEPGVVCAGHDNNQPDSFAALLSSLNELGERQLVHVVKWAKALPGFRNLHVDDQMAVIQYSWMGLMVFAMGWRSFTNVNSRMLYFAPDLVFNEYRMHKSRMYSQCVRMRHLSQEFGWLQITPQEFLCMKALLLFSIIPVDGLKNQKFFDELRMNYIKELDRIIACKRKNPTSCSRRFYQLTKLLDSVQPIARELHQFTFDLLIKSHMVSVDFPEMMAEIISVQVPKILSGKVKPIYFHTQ

C=CC(C)(CCC=C(C)C)OC(=O)CC(C)C (centres undefined)
not listed: [17] | [18] | [19] | [20]
inactive: all other assays above

O=C1CCCCCCCCCCOCCCCO1
not listed: [8] | [15] | [16] | [19] | [20]
inactive: all other assays above

C=C1CCC2CC1C2(C)C (centres undefined)
not listed: [20]
inactive: all other assays above

CCCCCCC(C)(C)C(=O)O
inactive: all assays above

Oc1cccc(O)c1O
active: [2] 15.2 µM | [17] 68 µM
not listed: [20]
inactive: all other assays above

CCC(OCCCOC)OC(C)=O (centres undefined)
not listed: [8] | [17] | [19] | [20]
inactive: all other assays above

COC(=O)CCS
not listed: [7] | [12] | [16] | [20]
inactive: all other assays above

CCC1(CO)COCOC1
not listed: [11] | [19] | [20]
inactive: all other assays above

Cc1cc(C)cc(N)c1
inactive: all assays above

O=C(O)c1ccc(OCCCOc2ccc(C(=O)O)cc2)cc1
not listed: [3] | [8] | [12] | [19] | [20]
inactive: all other assays above

CC(C)(O)c1ccc(CNC(=O)c2cccnc2Oc2ccc3nonc3c2)cc1
active: [2] 0.486 µM
not listed: [4] | [6] | [7] | [17] | [19] | [20]
inactive: all other assays above

CN1C(=O)c2ccccc2C1=O
active: [2] 43.3 µM | [18] 1.09 µM
not listed: [3] | [8] | [11] | [12] | [19] | [20]
inactive: all other assays above

CC1(C)[C@H](C(=O)O)N2C(=O)C[C@H]2S1(=O)=O
active: [4] 11.9 µM
not listed: [3] | [7] | [9] | [10] | [18] | [19] | [20]
inactive: all other assays above

CCC1NC(=O)c2cc(S(N)(=O)=O)c(Cl)cc2N1 (centres undefined)
not listed: [6] | [8] | [16] | [20]
inactive: all other assays above

C[C@@H]1CN(CCCn2c3ccccc3c3ccccc32)C[C@H](C)N1
active: [2] 10.6 µM | [4] 13.3 µM | [6] 10.6 µM | [7] 11.9 µM | [10] 33.5 µM | [19] 29.8 µM | [11] 11.9 µM
not listed: [5] | [8] | [12] | [20]
inactive: all other assays above

CCCCCC[C@@H](O)C/C=C\CCCCCCCC(=O)O
not listed: [4] | [6] | [7] | [8] | [11] | [12] | [20]
inactive: all other assays above
